Compound activity deposited in PubChem BioAssay by National Center for Advancing Translational Sciences (NCATS).
This is a sample that favours compounds with a hit; in the whole collection about 10% have one here.
RORg inh: blocks mouse ROR gamma transcriptional activity; P51450; Drosophila S2 Gal4-RORgamma UAS-luciferase reporter, 20 h; Potency, µM (highest dose often 53.6 µM), for inactives: at the highest dose activity change, negative = inhibition, usual class: inhibitors; 310,000 compounds, 5.4% hits; AID 2551; further: on the % scale 0 is the no-effect control and ±100 the full control effect; nearly all actives have a fitted effect of over 60% in size
Target sequence (P51450 whole entry, looked up, the tested form may be a part): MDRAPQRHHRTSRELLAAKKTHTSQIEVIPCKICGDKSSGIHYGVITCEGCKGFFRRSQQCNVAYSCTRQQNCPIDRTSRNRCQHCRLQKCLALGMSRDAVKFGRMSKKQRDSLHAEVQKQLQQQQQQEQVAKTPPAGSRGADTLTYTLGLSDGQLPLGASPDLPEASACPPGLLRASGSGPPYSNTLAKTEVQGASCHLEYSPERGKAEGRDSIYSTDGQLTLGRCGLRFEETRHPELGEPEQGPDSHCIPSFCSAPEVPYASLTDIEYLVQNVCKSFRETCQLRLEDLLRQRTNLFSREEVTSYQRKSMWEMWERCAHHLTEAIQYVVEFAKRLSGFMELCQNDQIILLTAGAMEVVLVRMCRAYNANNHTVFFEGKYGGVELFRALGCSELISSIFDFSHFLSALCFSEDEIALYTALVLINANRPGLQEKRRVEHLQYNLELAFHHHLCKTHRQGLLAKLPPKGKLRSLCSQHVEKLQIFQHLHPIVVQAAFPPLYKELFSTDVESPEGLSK
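Compounds are pin-transferred onto Drosophila Schneider cells expressing a copper-inducible Gal4–ROR gamma transactivation domain fusion. After 1 hr, copper sulfate is added to 700 uM final; luciferase is read 20 hr later.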
VP16 counter: Gal4-VP16 reporter inhibition counter-screen | Drosophila S2 Gal4-VP16 UAS-luciferase, luminescence, 20 h | 310,000 compounds, 3.5% hits | Potency, µM (titrated, usually from 53.6 µM), for the others: top-dose activity, negative = inhibition, most hits filed as inhibitors | AID 2546;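 further: Gal4-VP16 expression switched on by copper sulfate through the metallothionein promoter; on the % scale 0 is the no-effect control and ±100 the full control effect; nearly all actives have a fitted effect of over 50% in size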
SW480 rereplic: DNA re-replication induction in SW480 cells. SW480 DNA re-replication, Hoechst DNA content imaging, 48 h. Potency, µM (series often up to 46.1 µM), inactives show at the top dose re-replication activation, usual class: activators. 340,000 compounds, 1.8% hits. AID 624297; further: % of control where 0% means no effect; nearly all actives have a fitted effect of over 55% in size
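250 cells/well; 23 nL cpd via pin tool; 48 hr, 37 C, 5% CO2; Hoechst 40 min; imager read of total nuclear intensity, ex 405/em 500-530 nm.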
MCF10A rerep: inducers of DNA re-replication in MCF 10A breast cells; Potency, µM (series often up to 46.1 µM), for the others: top-dose activity, positive = re-replication, actives largely listed as activators; MCF 10A DNA re-replication, Hoechst nuclear intensity, 48 h; 350,000 compounds, 2.9% hits; further: % of control where 0% means no effect; nearly all actives have a fitted effect of over 50% in size
ELG1 repair inh: blocks ELG1-dependent DNA repair in HEK293T cells; HEK293T ELG1-luciferase reporter, luminescence, 16 h; DNA damage induced by 5-fluorouridine; Potency, µM (series often up to 46.1 µM), inactives show at the highest dose activity change, negative = inhibition, hits mostly inhibitors; 330,000 compounds, 2.3% hits; AID 504467; further: on the % scale 0 is the no-effect control and ±100 the full control effect; nearly all actives have a fitted effect of over 55% in size
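In this reporter screen, reduction of luminescence relative to DMSO vehicle indicated activity. Compounds and 5-fluorouridine were added together to 2,000 cells per well, incubated for 16 hr at 37 °C, then developed with ONE-Glo.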
The depositor's hits bear a star; ? = inconclusive; nt = not tested or not shown; [ ] = remark or other dose. The call rests on the fitted dose curve; in most records, active means well fitted curve in the direction sought with a large enough effect; inconclusive means small, poorly fitted or top-dose-only effect, or another doubt; inactive means no such curve, though single readings can be large; an effect the other way counts as inactive or inconclusive. Potency means the concentration at half of the fitted maximal effect.

SMILES	RORg inh	VP16 counter	SW480 rereplic	MCF10A rerep	ELG1 repair inh
CCN1CCN(c2c(/C=C3\SC(=S)N(Cc4ccco4)C3=O)c(C)c(C#N)c(=O)n2C)CC1	7.08µM*	?	?	?	8.6%
Cc1cc(Br)ccc1NC(=O)CNC(=O)CN(C)C1CCS(=O)(=O)C1 (centres undefined)	nt	nt	-0.8%	1.1%	5.2%
CC(=O)N1CCN(c2nc(CC(C)C)c3c(c2C#N)CCC3)CC1	11.7%	1.4%	-9.6%	13.7%	-1.0%
CCC(=O)N1CCN(c2ccc(NC(=S)NC(=O)c3ccc(OC)c([N+](=O)[O-])c3)cc2)CC1	7.08µM*	5.01µM*	6.3%	-0.8%[9.22 µM]	?
COC(=O)C1=C(C)N(Cc2ccccc2)C(=NCc2cccc(C(F)(F)F)c2)N[C@H]1c1cccc(C(F)(F)F)c1	?	?	28.2%[9.22 µM]	3.66µM*	18.3µM*
COc1cccc(COC(=O)CCNC(=O)c2ccc(Br)cc2)c1OC	nt	nt	0.0%	1.4%	12.4%
COC(=O)COc1ccc(S(=O)(=O)Nc2cc(OC)ccc2OC)cc1	5.01µM*	25.1µM*	nt	nt	0.8%
CCOc1c(Cl)cc(CNCC(O)c2ccccc2)cc1OC (centres undefined)	7.08µM*	?	4.9%	?	12.7%
CC(C)Cn1c(=S)[nH]c2cc(Cl)ccc21	1.58µM*	?	-1.4%	?	-10.6%
CNNC(=S)NC1CC2CC1C1C=CCC21 (centres undefined)	?	10.2%	-19.4%	-1.5%	?
COc1ccc(NC(=S)N(CCCN2CCOCC2)C(C)c2cc3cccc(OC)c3o2)cc1 (centres undefined)	-2.2%	-8.5%[10 µM]	-3.5%	12.8%	6.7%
CCOc1ccc(N2CC(C(=O)NC3CCSC3=O)CC2=O)cc1 (centres undefined)	-0.6%	2.9%	?	-1.1%	-8.6%
COc1ccc2nc(C)cc(N3CCOCC3)c2c1	34.1%	-0.5%	-2.5%	1.4%	?
COc1ccccc1CNC(=O)C1CCN(c2ncnc3c2nc2n3CCCCC2)CC1	?	-25.9%	25.9%	-1.7%	?
O=C(NC(=S)N1CCN(c2ccccn2)CC1)c1ccccc1	2.24µM*	4.47µM*	?	-2.3%	-0.1%
COc1ccc(C)cc1NC(=O)CSc1nc2scc(C)c2c(=O)[nH]1	41.2%	-2.9%	?	18.4µM*	-4.0%
O=C(CNC(=O)c1ccc(Cl)cc1)c1ccccc1	nt	nt	-129.5%	17.7%	nt
Cc1ccc2c(Cn3cc(C(F)(F)F)cc(Cl)c3=O)cc(=O)oc2c1	-4.9%	-8.5%	1.3%	-1.2%	-2.2%
O=C(NNC(=O)C12CC3CC(CC(Br)(C3)C1)C2)c1ccccc1F	nt	nt	-8.4%	0.0%	6.0%
Cn1c(=O)[nH]c(=O)c2c1nc(CN1CCOCC1)n2CCCc1ccccc1	?	2.2%	-17.7%	-2.6%	-0.8%
Cc1ccc(-n2cc(CN3CCC(O)(c4ccccn4)CC3)c(-c3ccc(F)cc3)n2)cc1	-42.9%	-9.6%	?	?	18.3µM*
CC1CCN(C(c2ccccc2)c2nnnn2C(C)(C)C)CC1 (centres undefined)	?	3.16µM*	-4.8%	3.2%	1.5%
CC1Cc2ccccc2N1C(=O)COC(=O)c1n[nH]c(=O)c2ccccc12 (centres undefined)	nt	nt	-4.4%	17.5%	15.3%
CCC(O)CNc1nc(-n2nc(C)cc2C)nc2sc3c(c12)CCCC3 (centres undefined)	2.51µM*	?	nt	nt	18.6%
Cc1cc(/C=N/NC(=O)c2cccc([N+](=O)[O-])c2)c(C)n1-c1ccccc1	3.55µM*	4.47µM*	-3.4%	8.9%	?
SMILES	RORg inh	VP16 counter	SW480 rereplic	MCF10A rerep	ELG1 repair inh
C=CCc1cccc(C=Nc2ccc(Br)cc2)c1O	5.3%	-18.2%	3.2%	-2.4%	?
COC(=O)c1ccccc1NC(=O)CN(c1c(C)cccc1C)S(C)(=O)=O	17.5%	?	10.1%	0.5%	-1.2%
Cc1nc(SCC(=O)N2CCCc3ccccc32)c2oc3ccccc3c2n1	19.1%	-2.1%	16.4µM*	?	11.5%
COc1cc(/C=C2/SC(=NCc3ccccc3)N(Cc3ccccc3)C2=O)ccc1O	-0.6%	1.9%	5.5%	5.8µM*	-18.8%
Cn1nnc(NC(=S)NC(=O)Cc2ccccc2)n1	1.41µM*	11.2µM*	-18.7%	9.5%	10.4%
O=C(NC1CCOc2ccccc21)c1ccc(=O)[nH]c1 (centres undefined)	-32.2%	-3.6%	-5.1%	-1.2%	?
COc1cccc(C(=O)NC(=S)Nc2ccc3oc(=O)ccc3c2)c1	?	?	-6.5%	-4.3%	-9.0%
CC(C(=O)OCC(=O)NC1CCCC1)N1C(=O)c2ccccc2C1=O (centres undefined)	nt	nt	-3.1%	6.9%	8.7%
O=C(N/C(=C/c1cccnc1)C(=O)N1CCCCCC1)c1cccc(Br)c1	10µM*	?	0.6%	7.7%	2.1%
CCc1ccc(C(=O)COC(=O)C2=NN(c3ccccc3)C(=O)CC2)cc1	nt	nt	-16.4%	3.5%	?
CC(C)Cc1nc(N2CCN(C(=O)c3ccco3)CC2)c(C#N)c2c1CCC2	-87.4%	?	3.3%	20.6µM*	?
O=C(Nc1ccccc1Cl)c1cccc(NS(=O)(=O)c2ccccc2)c1	32.1%	-0.7%	nt	nt	0.3%
N#Cc1c(N)n(CCOC(=O)c2cccc(Br)c2)c2nc3ccccc3nc12	26.6%	-9.1%	?	?	nt
O=C1C(Cl)=C(Nc2ccccc2)C(=O)c2ccccc21	12.6µM*	12.6µM*	?	4.11µM*	?
CCn1cc(C(=O)NC(C)C23CC4CC(CC(C4)C2)C3)cn1 (centres undefined)	-3.9%	-8.8%	-1.5%	1.1%	9.6%
Cc1nn(C2CCS(=O)(=O)C2)c(Cl)c1/C=C/C(=O)OCC(=O)Nc1ccccc1OC(F)F (centres undefined)	-18.7%	-5.9%	1.4%[9.22 µM]	-1.1%	?
O=C1CCCc2c1nc(-c1ccc([N+](=O)[O-])cc1)n2O	-27.6%	-9.2%	33.6%	23.1µM*	-0.5%
Cc1cccc(NC(=O)c2cc(NC(=O)c3ccco3)ccc2N2CCCCC2)c1	-0.1%	1.5%	16.5%	11.6µM*	18.8%
Cc1[nH]n(-c2ccccc2)c(=O)c1/C=N/NC(=O)c1ccc(O)cc1O	1.78µM*	7.08µM*	?	8.7%	-2.3%
CC(C(=O)Nc1ccccc1C#N)N1C(=O)NC2(CCCCCC2)C1=O (centres undefined)	nt	nt	-86.1%	-14.0%	?
Cc1ccc(-c2cc(C(=O)NC3=NCCS3)c3cc(Br)ccc3n2)o1	7.94µM*	14.1µM*	nt	nt	-13.1%
Cc1occc1C(=O)NNC(=O)c1ccccc1C(=O)O	?	-6.2%	-58.5%	4.9%	?
CN(Cc1ccc2nonc2c1)Cc1nc(CC2CC2)no1	7.8%	8.4%	-7.5%	-13.6%	-2.0%
CN=C1S/C(=C\c2ccc(N3CCCC3)c(F)c2)C(=O)N1C	19.4%	5.9%	13µM*	23.1µM*	?
CCN(CC)c1nc(-c2ccccn2)nc(-c2ccccc2)c1C#N	1µM*	5.01µM*	-44.9%	-6.4%	11.6µM*
Fc1cccc(NC(=S)NCc2ccccn2)c1	-35.8%[10 µM]	?	-6.7%	7.3%	?
CC(C)C(NC(=O)c1ccccc1)C(=O)N1CCN(C/C=C/c2ccccc2)CC1 (centres undefined)	nt	nt	-17.8%	5.4%	-28.2%
